Laboratory results taken from PubChem BioAssay (NCI).
The panel holds about 83,000 compounds, 20% with a hit somewhere; the sample as a whole holds those more often.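 96-well plates, one dose, 48 hours. Percent growth reported; active if below 10.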 Unmarked numbers belong to inactive results. The source made the active and inactive calls.

Key:
Experiment in all cases: NCI-60 one-dose screen, 48 h (100 = growth as untreated, 0 = no growth, -100 = all killed)
Settings in all cases: 10 µM unless noted
[1] = tested on: HCT-15 colon
[2] = tested on: HT29 colon
[3] = tested on: SNB-75 CNS
[4] = tested on: SNB-19 CNS
[5] = tested on: U251 CNS
[6] = tested on: PC-3 prostate
[7] = tested on: SK-MEL-5 melanoma
[8] = tested on: UACC-62 melanoma
[9] = tested on: LOX IMVI melanoma
[10] = tested on: SK-MEL-28 melanoma

| Structure (SMILES) | growth [1] | growth [2] | growth [3] | growth [4] | growth [5] | growth [6] | growth [7] | growth [8] | growth [9] | growth [10] |
| --- | --- | --- | --- | --- | --- | --- | --- | --- | --- | --- |
| NS(=O)(=O)c1cccc(Nc2nc(SCC(=O)c3ccc(F)cc3)nc3ccccc23)c1 | 8.07% (active) | 18.3% | 28.3% | 11.9% | -12% (active) | 16.6% | -29.1% (active) | -49.8% (active) | -44.6% (active) | 26.8% |
| C#CCN(C)CCCOc1ccc(N(C)C(=O)c2cc(C(C)C)c(O)cc2O)cc1Cl | 4.84% (active) | 9.18% (active) | 26.2% | 22.1% | 11.4% | 20% | -94.4% (active) | -17.6% (active) | -89.2% (active) | 15.9% |
| O=C(c1cc2cc(OCCCN3CCC3)ccc2[nH]1)N1C[C@@H](CCl)c2c1cc(OCc1ccccc1)c1ccccc21 | -21.1% (active) | -25.2% (active) | -79.5% (active) | -12.1% (active) | -80.7% (active) | -21.4% (active) | -23.2% (active) | -82.6% (active) | -94.2% (active) | -45.8% (active) |
| CC(Nc1ncnc2ccc(-c3ccc4oc(N)nc4c3)cc12)c1ccccc1 (stereo not given) | 5.13% (active) | 29.5% | -82.8% (active) | 20.3% | -22.8% (active) | 34.4% | -75.3% (active) | 11.9% | -97.7% (active) | 17.4% |
| N#Cc1c(NC(=O)N2CCOCC2)n(-c2ccc(OC(F)(F)F)cc2)c2cc(F)ccc12 | 95.5% | 90% | 140% | 117% | 98.8% | 83.9% | 82.4% | 73.2% | 102% | 89.5% |
| COc1ccc(C(=O)c2cc(C(C)=O)c3c(C)cc(C)cn23)cc1 | 65.9% | 72.5% | 2.27% (active) | 24.8% | 32.4% | 82.9% | 33.6% | 63.4% | 54.9% | 72.9% |
| C[C@H](NC(=O)c1ccc2c(-c3ccc(C(F)(F)F)cc3)cccc2c1)c1ccccn1 | 20.4% | 26.6% | 87.3% | 42% | 42.3% | 34.2% | 34.7% | 60.3% | 43.7% | 74.6% |
| C[C@@H]1[C@H]2C[C@@H](C[C@H]1NCc1nc3ccccc3n1C1CCCCCC1)C2(C)C | 27.3% | 51.4% | 82% | 59.3% | 67.2% | 37.1% | 4.99% (active) | 47.9% | 44% | 77.5% |
| COc1ccc2[nH]c(=O)c(CSc3ccccc3Nc3nccc(-c4ccc(Cl)cc4)n3)cc2c1 | 25.8% | 17.3% | 23.6% | 56.8% | 37.8% | 38.5% | 25.4% | 52.6% | 19.4% | 74.1% |
| COc1cc2cc(C(=O)N3C[C@@H](CCl)c4c3cc(OC(=O)N(C)CCSSCCN3CCOCC3)c3ccccc43)[nH]c2c(OC)c1OC | -11.1% (active) | -10% (active) | -74.6% (active) | -99.6% (active) | -24.1% (active) | -12.2% (active) | -46.5% (active) | -80.3% (active) | -69.2% (active) | -60.7% (active) |
| COc1ccc(-c2cc(C)nc3[nH]c(=O)sc23)cc1 | 88.1% | 93.3% | -4.05% (active) | 53.6% | 9.93% (active) | 81.3% | 80.4% | 60.9% | 45.9% | 89.8% |
| CC(=O)Nc1ccc(S(=O)(=O)Nc2ccc(-c3ccc4c(c3)NC(=O)/C4=C\c3ccc[nH]3)cc2)cc1 | 98.3% | 118% | 108% | 73% | 89.2% | 91.4% | 92.6% | 68.7% | 85.2% | 83.6% |
| O=CNc1ccc(-n2cnc3cc(-c4ccc(O)cc4)ccc32)cc1 | 74% | 111% | 59.3% | 88.5% | 84.6% | 88.1% | 79.4% | 99.2% | 93.7% | 92.9% |
| Clc1ccc(CNc2nc(SCCN3CCOCC3)nc3c2cnn3CC(Cl)c2ccc(Br)cc2)cc1 (stereo not given) | 1.95% (active) | -51.5% (active) | 76.2% | 50.4% | 38.3% | 34.3% | 42.3% | 57.5% | 30.9% | 56.2% |
| Cc1ccc(N=Nc2c(N)nn3c(-c4cc5ccccc5oc4=O)ccnc23)cc1 | 40.6% | 30.2% | 93.7% | 32.2% | 43% | 54.6% | 42.4% | 82.3% | 36% | 44.7% |
| Cc1ccc(C(=O)Nc2ccc(-n3ccnc3)c(C(F)(F)F)c2)cc1C#Cc1cnc2cccnn12 | 20.7% | 17.8% | -2.9% (active) | 36.4% | 33.6% | -16.3% (active) | -55% (active) | -15.1% (active) | 3.66% (active) | -10.8% (active) |
| COc1ccc(C(=O)c2c(N)c(C#N)cn2-c2ccc([N+](=O)[O-])cc2)cc1 | 104% | 102% | 92.2% | 100% | 111% | 109% | 102% | 93.1% | 96.3% | 112% |
| Fc1ccc(F)c(CNc2nc(SCCN3CCOCC3)nc3c2cnn3CC(Cl)c2ccc(Br)cc2)c1 (stereo not given) | -17.6% (active) | -49.7% (active) | 56.3% | 42.2% | 26.7% | 25.2% | -12.9% (active) | -1.48% (active) | -7.7% (active) | 32.3% |
| O=C(CSc1nnc(-c2ccc(-c3nc4ccc(Cl)cc4[nH]3)cc2)o1)Nc1ccc(Cl)cc1 | 8.62% (active) | 23.1% | 2.16% (active) | -8.15% (active) | -74.1% (active) | -24.1% (active) | 8.87% (active) | -44.8% (active) | -92.5% (active) | -73.6% (active) |
| CN(C)CCCNC(=S)Nc1ccc(/C=C/c2ccc(Cl)cc2)cc1 | -93.8% (active) | -51.4% (active) | 8.9% (active) | -35.2% (active) | -2.11% (active) | -35.3% (active) | -98.6% (active) | -82.3% (active) | -64.5% (active) | -97.6% (active) |
| O=C(Cn1c(-c2ccccc2)nc2ccccc21)N=Nc1c(O)[nH]c2ccc(Cl)cc12 | 7.61% (active) | 2.44% (active) | -49.5% (active) | -4.56% (active) | 13.4% | 21.7% | 10.7% | -2.77% (active) | 8.05% (active) | -51% (active) |
| O=C1N/C(=N\c2nccs2)S/C1=C\c1ccc([N+](=O)[O-])cc1 | 16% | 17.2% | 34.1% | 9.41% (active) | 7.89% (active) | 17.6% | -8.09% (active) | 2.3% (active) | 12.5% | 6.49% (active) |
| COc1ccc2oc(=O)c(-c3csc(N/N=C(\C)c4cc(OC)c(OC)c(OC)c4)n3)cc2c1 | 86.8% | 113% | 154% | 86.6% | 92.3% | 67.6% | 69.6% | 93.1% | 86.6% | 102% |
| CCCCNc1ccc2c3c(cccc13)C(=O)N(c1cccc(-c3nn(-c4ccccc4)cc3-c3nc4ccccc4s3)c1)C2=O | 108% | 114% | 92.8% | 106% | 110% | 87.7% | 96.3% | 88.3% | 94.4% | 101% |
| O=C(Nc1ccc(-c2ccc3c(c2)NC(=O)/C3=C\c2ccc[nH]2)cc1)Nc1ccc(Cl)c(Cl)c1 | 41.4% | 10.7% | 52.1% | 67.5% | 21.9% | 64.7% | 74.7% | 42.4% | 26.2% | 64.2% |
| COc1ccc(-c2cc(C(=O)Oc3ccc(C=O)cc3OC)nn2-c2ccc(S(C)(=O)=O)cc2)cc1 | 81.9% | 110% | 99.9% | 94.5% | 101% | 90.7% | 98% | 88% | 90.1% | 117% |
